High-throughput results (PubChem BioAssay)
ssDAF12 agonist: activates DAF-12 receptor from parasite S. stercoralis | HEK293 ssDAF-12/GRIP1 lit1-tk-luc reporter, luminescence; % of 3 µM dafachronic acid response | activation, % at 6.8 µM | actives 1% (n = 370,000) | AID 652126;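 active = activation above the mean over all tested compounds plus 3 SD, cut at about 0.9% in these data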;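 note: 0% = DMSO-only wells and 100% = 3 µM delta7-dafachronic acid wells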
hgDAF-12 ag: hgDAF-12 agonism, primary luciferase screen; actives 1.8% (n = 370,000); AID 687014; HEK293 GAL4-hgDAF12 UAS-luciferase reporter, agonist luminescence; normalized to butyrate control; activation, % at 6.8 µM;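 active = activation above a cutoff set at the mean of all screened compounds plus 3 SD, cut at about 10% in these data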;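 note: 0% = DMSO wells and 100% = sodium butyrate wells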
DAX1 inh-1: inhibitors of DAX1 repression of SF-1 activated StAR promoter. HEK293T StAR-luciferase reporter, SF-1/DAX-1 repression relief. inhibition, % at 6.8 µM. actives 1.1% (n = 370,000). AID 652010;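 active = inhibition above the mean over all tested compounds plus 3 SD, cut at about 3.6% in these data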;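 note: 0% = DAX-1 cells with DMSO and 100% = cells lacking DAX-1 with DMSO; higher inhibition means more luminescence from relief of DAX-1 repression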
hcDAF12 agonist: activators of H. contortus DAF-12 nuclear receptor; activation, % at 6.8 µM; actives 1.4% (n = 370,000); HEK293 hcDAF-12 lit1-tk-luc reporter, luminescence; 0% DMSO, 100% Δ7-dafachronic acid; AID 652067;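 active = activation above the mean of all tested compounds plus 3 SD, cut at about 5.5% in these data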;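 note: 100% = response to 3 µM Δ7-dafachronic acid high control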
DAX1 inh-2: NR0B1 (DAX1) inhibition; P51843; HEK293 Gal4-DAX1 luciferase reporter, luminescence; inhibition, % at 6.75 µM; actives 0.99% (n = 340,000); AID 504766;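 active = inhibition above the mean over all tested compounds plus 3 SD, cut at about 4.2% in these data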;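 note: 0% = DAX1-transfected cells with DMSO and 100% = empty-vector control cells with DMSO; inhibition shows as a rise in luminescence from relieved DAX1 repression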
Target sequence (P51843 207-470 limits assumed): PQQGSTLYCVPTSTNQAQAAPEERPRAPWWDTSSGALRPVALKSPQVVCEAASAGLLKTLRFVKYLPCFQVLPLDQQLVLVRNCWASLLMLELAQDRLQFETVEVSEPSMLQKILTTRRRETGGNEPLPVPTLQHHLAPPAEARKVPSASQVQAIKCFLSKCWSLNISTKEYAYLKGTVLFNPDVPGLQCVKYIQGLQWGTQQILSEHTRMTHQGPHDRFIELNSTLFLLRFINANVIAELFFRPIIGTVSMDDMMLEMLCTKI
FXN GAA850 act: frataxin GAA850 promoter activation; HEK293 lucGAA850 FXN promoter luciferase reporter, 24 h; percent of 10 µM SAHA response; activation, % at 6 µM; actives 0.56% (n = 360,000); AID 540364;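 active = activation above the average of all compounds screened plus 3 SD, cutoff fixed separately per campaign, cut at about 7.5% in these data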;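 note: 0% = DMSO wells and 100% = 10 µM SAHA wells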
Starred values were filed as active, the others as inactive; nt = not tested or not shown. Sampled rows, rich in hits. Any-hit rate of the full collection: about 4.5%.

SMILES	ssDAF12 agonist	hgDAF-12 ag	DAX1 inh-1	hcDAF12 agonist	DAX1 inh-2	FXN GAA850 act
COc1cccc(-c2ccc3c(c2)[C@@H]2C[C@H]4[C@@H](CN2CC3)[C@H](C)ON4C)c1	0	0	0	0	nt	nt
O=C(NC1CC1c1ccccc1)N1CCC(c2nc3ccc(Cl)cc3[nH]2)CC1 (stereo not drawn)	-1	-1	-2	-1	nt	nt
Cc1cccc(C(=O)OCC(=O)NCC2COc3ccccc3O2)c1 (stereo not drawn)	-1	-2	4.3*	3	0	1
CSc1ccccc1OCc1cc(C(=O)NC2CCOC(C)(C)C2)no1 (stereo not drawn)	-1	2	0	-1	-1	2
N/C(=N\N=C\c1ccc(Br)o1)c1nonc1N	0	13*	1	3	6.1*	3
CC(C)(C)c1ccc(/C=N/NC(=O)C2CCCC2)cc1	0	6	3	1	2	5
O=C(Nc1ccnn1C1CCN(CC2CC=CCC2)CC1)c1ccccc1 (stereo not drawn)	-1	-1	0	-1	1	1
O=C(NC(=S)N1CCCc2ccccc21)c1ccc(Br)cc1	-1	3	0	5.9*	0	4
CC(=O)Nc1csc2ccccc12	0	3	2	2	0	0
Cc1oc(-c2ccc(Cl)cc2)cc1C(=O)O	0	3	1	1	5.5*	2
Cc1cc2nc(-c3ccc(F)cc3)c(Cc3cccc(Cl)c3)n2c(C)c1Br	1.5*	1	1	5.6*	nt	nt
Cc1nn(-c2ccccc2)c2sc(C(=O)N3CCN(C(c4ccccc4)c4ccc(Cl)cc4)CC3)cc12 (stereo not drawn)	-1	3	0	0	nt	nt
COC(=O)C[C@@H]1CC[C@H]2[C@@H](COc3ccc(NS(=O)(=O)c4ccccc4F)cc3C(=O)N2C)O1	-1	-1	0	0	nt	nt
Cc1sc(=NC(=O)c2ccco2)n(C)c1-c1ccc(F)cc1	0	10	2	5	0	2
CCOc1ccc(-c2noc(COC)n2)cc1OC	4.0*	2	1	0	0	6
CC(C)C(C)(C#N)NC(=O)CSc1nnc(-c2ccncc2)n1Cc1ccccc1 (stereo not drawn)	-1	-1	0	0	0	0
COCCNC(=O)/C(C#N)=C/c1ccc(C(=O)O)cc1	-1	-1	0	-1	5.0*	1
O=C(O)c1ccc(-n2ncc3c2/C(=C/c2cccc([N+](=O)[O-])c2)CC3)cc1	0.9*	0	0	4	0	0
O=C(CSc1ccc(-c2ccccn2)nn1)c1ccccc1	-1	9	0	2	4.6*	4
O=C(Nc1nnc(-c2ccccc2Cl)o1)c1ccco1	-1	10	0	4	0	3
COc1ccc([C@@H]2CC=C(C(=O)O)[C@H](c3ccc(C)cc3)N2S(=O)(=O)c2ccc(C)cc2)cc1OC	-1	-1	1	-1	0	0
O=C(O)C1CCN(C(=O)c2ccccc2N2C(=O)[C@@H]3Cc4c([nH]c5ccccc45)C(c4cccc(Cl)c4)N3C2=O)CC1 (stereo partly drawn)	1.0*	3	-1	5.6*	2	2
C=CCn1nc2ccccc2c1OCCO	0	5	0	6.0*	3	-1
CC/C(C)=N/N1C(=O)c2ccccc2NC1(C)CC (stereo not drawn)	-1	7	0	1	6.2*	3
CCc1sc(C(=O)Nc2ccc(F)cc2C)cc1C	-1	3	0	-1	0	6
SMILES	ssDAF12 agonist	hgDAF-12 ag	DAX1 inh-1	hcDAF12 agonist	DAX1 inh-2	FXN GAA850 act
Oc1cccc(N2CCN(c3cccc(O)c3)CC2)c1	0.9*	9	1	2	nt	nt
CC(=O)c1oc2ccccc2c1NC(=O)CCCN1C(=O)c2ccccc2C1=O	0	6	4	5.8*	0	0
Cc1cccc(C(=O)N=c2sccn2C)c1[N+](=O)[O-]	0	11*	4.5*	0	1	4
Cc1nc(N)sc1N=Nc1ccc(F)cc1	-1	2	1	5	-1	9.7*
CN1[C@@H](Cc2ccccc2)COc2cc(N3CCCC3)ccc2S1(=O)=O	-2	-4	-3	-2	nt	nt
O=C(O)CCSc1nc(C(F)(F)F)cc(=O)n1-c1ccccc1	-1	-2	0	0	5.7*	1
O=C1C(NC(=O)N2c3ccccc3C=Cc3ccccc32)CCCCN1Cc1cccc(C(F)(F)F)c1 (stereo not drawn)	-2	-1	-1	0	nt	nt
c1ccc(-n2ncc3c(NCCN4CCOCC4)ncnc32)cc1	0	6	1	3	3	2
O=S(=O)(N/N=C\C=C\c1ccccc1)c1ccc(Br)cc1	-1	0	1	0	1	-1
FC(F)Oc1ccc(NC(=S)N2CCc3ccccc32)cc1	1.4*	6	0	4	0	4
Cc1occc1-c1nnc(SCCNCCO)o1	-2	13*	0	2	0	-2
CC(C)c1ccc(/C=C/C2=NNC(=O)CC2)cc1	-1	11*	2	0	2	5
S=c1[nH]nc(Cn2cnc3ccccc32)n1-c1ccccc1	-1	1	0	0	0	2
CCOC(=O)c1cn(Cc2ccc(Br)cc2)nn1	-2	0	0	-3	2	-1
CS(=O)(=O)c1ccc(C(=O)OCC(=O)NC23CC4CC(CC(C4)C2)C3)cc1[N+](=O)[O-]	-1	0	1	-1	0	12*
CC(=O)Nc1ccc2[nH]ccc2c1	-1	1	0	0	0	-1
COc1ccc(C2/C(=C(\O)c3cccc(OC)c3)C(=O)C(=O)N2c2ccccn2)cc1 (stereo not drawn)	-1	1	-1	-1	6.8*	1
Nc1ccc(C(=O)OCc2nc3ccccc3s2)cc1	-1	3	0	0	0	1
Cc1[nH]n(-c2ccccc2)c(=O)c1N=Nc1ccc(C(=O)O)cc1	-1	-2	0	0	1	3
Nc1ccc2c(c1)sc1ccccc12	-1	11*	2	3	1	4
COc1ccc(-c2cc(=O)oc3c(C)c(OCc4nn[nH]n4)ccc23)cc1	-1	-2	1	-1	7.3*	0
O=C(CSc1nnc(-c2ccc(O)cc2)o1)Nc1ccc2c(c1)OCCO2	-1	8	3.6*	2	0	4
